Active and inactive are the calls of the source.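 How the source made its calls: active means Inhibition of the Kir2.1 potassium channel over 30% at some tested dose, plus a fitted dose response curve; inactive means no Kir2.1 inhibition at any dose, or no curve fitted.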
molecular target: Inward rectifier potassium channel 2 (Mus musculus) (UniProt P35561); assay: Kir2.1 channel inhibition, specificity check, SAR follow-up, selectivity assay for KCNK9 inhibitor project, cell-based, FluxOR thallium flux, CRC round 2 (AID 540321); conditions: Kir2.1-expressing cells; series mostly up to 30 µM
Sequence (P35561 whole entry, looked up): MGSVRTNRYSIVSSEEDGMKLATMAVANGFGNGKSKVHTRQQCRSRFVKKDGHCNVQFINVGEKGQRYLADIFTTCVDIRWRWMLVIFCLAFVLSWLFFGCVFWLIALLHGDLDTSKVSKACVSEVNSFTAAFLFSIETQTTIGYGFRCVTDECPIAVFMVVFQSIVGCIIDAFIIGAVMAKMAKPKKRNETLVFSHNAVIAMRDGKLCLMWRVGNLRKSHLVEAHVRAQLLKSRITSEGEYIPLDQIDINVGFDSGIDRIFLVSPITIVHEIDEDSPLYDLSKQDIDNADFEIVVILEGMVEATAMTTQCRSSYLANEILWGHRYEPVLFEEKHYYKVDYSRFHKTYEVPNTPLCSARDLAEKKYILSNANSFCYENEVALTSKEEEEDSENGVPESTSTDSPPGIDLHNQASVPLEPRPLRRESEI

outcome, inactive:
O=C(Nc1cccc(NC(=O)c2ccsc2)c1)c1ccccc1, CCOc1ccccc1NC(=O)c1cccc(NC(=O)c2ccccc2OC)c1, O=C(Nc1cccc(NC(=O)c2ccco2)c1)c1ccccc1, COc1ccccc1C(=O)Nc1cccc(NC(=O)c2ccccc2C(C)C)c1, CCOc1ccccc1NC(=O)c1cccc(NC(=O)c2ccccc2C)c1, Cc1cccc(C(=O)Nc2cccc(NC(=O)c3ccco3)c2)c1, COc1ccccc1NC(=O)c1cccc(NC(=O)c2ccccc2C(F)(F)F)c1, CC(C)(C)c1ccc(C(=O)Nc2cccc(NC(=O)c3ccccc3)c2)cc1, S=c1[nH]nc(-c2ccco2)n1CC1CCCCC1, Cc1cccc(C(=O)Nc2cccc(NC(=O)c3ccccc3OCC(C)C)c2)c1, COc1ccc(-c2n[nH]c(=S)n2C(C)C2CC3CCC2C3)cc1 (centres undefined), Cc1cccc(C(=O)Nc2cccc(NC(=O)c3ccccc3OC(F)(F)F)c2)c1, O=C(Nc1cccc(NC(=O)c2cccc(Cl)c2)c1)c1ccccc1, Cc1cccc(C(=O)Nc2cccc(NC(=O)c3cccc(C)c3)c2)c1, CC(C)n1c(-c2ccco2)n[nH]c1=S, COc1ccccc1C(=O)Nc1cccc(NC(=O)c2ccccc2)c1, Cc1cccc(C(=O)Nc2cccc(NC(=O)c3ccccc3C)c2)c1, CCOc1ccccc1NC(=O)c1cccc(NC(=O)C2CCOC2)c1 (centres undefined), CC(C1CC2CCC1C2)n1c(C2CCOC2)n[nH]c1=S (centres undefined)

— PubChem BioAssay AID540321 (Johns Hopkins Ion Channel Center, 2011)
